# Screening data: PubChem, National Center for Advancing Translational Sciences (NCATS)
# This is a sample that favours compounds with a hit; in the whole collection about 11% have one here.
# HTT ATP protect: cytoprotection in Huntington HTT-Q103 PC12 cell model; PC12 HTT-Q103 induced, cytoprotection, ATP luminescence, 40 h; Potency, µM (series often up to 56.4 µM), without a hit: cytoprotection (ATP increase), actives largely listed as activators; hit rate 0.14% among 230,000; note: potency is the fitted concentration of half-maximal effect; % of control where 0% means no effect; nearly all actives have a fitted effect of over 45% in size
#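 Stable PC12 Q103-GFP cells in serum-supplemented, phenol red-free DMEM; induction by tebufenozide at 100 nM final; compound dose series; cell viability quantified luminescently from ATP.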
# CBFb RUNX1 block: inhibitors of human CBF-beta and RUNX1 interaction | Potency, µM (highest dose often 59.8 µM), for inactives: at the top dose activity, negative = inhibition, usual class: inhibitors | AlphaScreen CBFb-His/RUNX1-biotin binding, biochemical | Q01196+Q13951 | 230,000 tested, under 10 active | AID 1477; note: % of control where 0% means no effect
# Target sequence (Q01196 whole entry, looked up): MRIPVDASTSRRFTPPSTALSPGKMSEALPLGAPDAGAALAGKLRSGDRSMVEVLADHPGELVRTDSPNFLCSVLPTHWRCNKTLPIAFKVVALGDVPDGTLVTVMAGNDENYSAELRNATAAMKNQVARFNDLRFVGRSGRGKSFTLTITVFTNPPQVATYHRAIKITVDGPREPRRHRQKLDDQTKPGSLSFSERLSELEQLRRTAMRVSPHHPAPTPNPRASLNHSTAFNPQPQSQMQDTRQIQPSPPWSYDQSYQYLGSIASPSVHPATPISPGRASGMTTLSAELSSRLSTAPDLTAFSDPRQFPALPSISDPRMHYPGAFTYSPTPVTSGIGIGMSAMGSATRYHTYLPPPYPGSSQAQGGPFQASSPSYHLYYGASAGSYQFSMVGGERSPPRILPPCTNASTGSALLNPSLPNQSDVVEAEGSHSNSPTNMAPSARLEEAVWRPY
# Target sequence (Q13951 whole entry, looked up): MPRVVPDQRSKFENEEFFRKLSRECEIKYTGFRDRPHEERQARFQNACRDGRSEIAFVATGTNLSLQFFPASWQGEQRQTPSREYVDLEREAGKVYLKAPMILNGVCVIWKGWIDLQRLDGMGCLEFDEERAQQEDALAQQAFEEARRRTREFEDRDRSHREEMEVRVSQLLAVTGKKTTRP
#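 Read-out: AlphaScreen. Format: His-CBF-beta with biotinylated RUNX1 (30 nM each) preincubated 20 min, compound 15 min, Ni-chelate plus streptavidin beads 90 min; room temperature throughout.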
# PNC assembly inh: perinucleolar compartment assembly inhibition | hit rate 3.1% among 140,000 | activity change (PNC), negative = inhibition, % at 10 µM | PC3M PTB-GFP, PNC prevalence imaging, 16 h; hits give low values;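 active = readout at or below -70, meaning at least 70% loss of cells showing the perinucleolar compartment, a nuclear body marking cancer cells; inconclusive = readout between -30 and a set limit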;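 note: plate controls were DMSO wells for no effect and camptothecin positive control wells for full effect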
#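 Compounds are pinned in duplicate onto adhered PC3M cells stably expressing GFP-tagged PTB and incubated 16 h at 37 C. Cells are then fixed, nuclei stained with Hoechst, and PNC-positive cells counted.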
# HPGD block: inhibitors of human 15-hydroxyprostaglandin dehydrogenase (HPGD); purified HPGD, NADH fluorescence kinetic, PGE2 substrate; Potency, µM, inactives show at the highest dose activity change, negative = inhibition, most hits filed as inhibitors; hit rate 4.3% among 150,000; active = well fitted inhibition curve with a large enough effect, not every such curve was filed as active; inconclusive = small, poorly fitted or top-dose-only effect, or another doubt; inactive = no such curve, though single readings can be large or run the other way; note: potency is the fitted concentration of half-maximal effect; % is set by controls: 0 for no effect and ±100 for the full control effect
#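 NADH formation kinetics: reaction with 30 uM PGE2 and 1 mM NAD+ (final), 20 nM enzyme, Tris-HCl pH 8 with Tween 20, after 15 min compound preincubation at room temperature. Fluorescence change, last versus first of five reads.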
# HTT aggregate: inhibitors of mutant huntingtin aggregate formation in PC12 cells. PC12 HttQ103-GFP aggregates, Acumen cytometry, 40 h. Potency, µM (series often up to 46.1 µM), for inactives: at the highest dose activity change, negative = inhibition, hits mostly inhibitors. hit rate 1.1% among 220,000. AID 1688; note: potency is the fitted concentration of half-maximal effect; % is set by controls: 0 for no effect and ±100 for the full control effect; nearly all actives have a fitted effect of over 60% in size
#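 Aggregates are detected as GFP objects 1–25 µm with signal 6 STDEV over background in lysates of induced PC12 cells. These carry Huntingtin exon 1 with 103 glutamines fused to GFP under an ecdysone promoter; compounds titrated.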
# ALDH1A1 block: blocks purified human ALDH1A1 activity | Potency, µM (doses to about 75.3 µM), without a hit: at the highest dose activity, negative = inhibition, actives largely listed as inhibitors | Purified ALDH1A1, NADH fluorescence, propionaldehyde substrate | hit rate 7.3% among 220,000; active = well fitted inhibition curve with a large enough effect, not every such curve was filed as active; inconclusive = small, poorly fitted or top-dose-only effect, or another doubt; inactive = no such curve, though single readings can be large or run the other way;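 note: potency is the fitted concentration of half-maximal effect; plate controls were no enzyme wells and a reference inhibitor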
# * = called active by the depositor; ? = inconclusive; · = no result given; [ ] = another dose, or the depositor's remark. Unless noted, calls come from the whole dose curve; as a rule, active = well fitted curve in the direction sought with a large enough effect; inconclusive = small, poorly fitted or top-dose-only effect, or another doubt; inactive = no such curve, though single readings can be large; an effect the other way counts as inactive or inconclusive.
SMILES,HTT ATP protect,CBFb RUNX1 block,PNC assembly inh,HPGD block,HTT aggregate,ALDH1A1 block
COc1ccc(NC(=O)CC(=O)Nc2ccc(OC)cc2OC)c(OC)c1,-0.7%,3.5%,-126.6*,2.1%,-17.1%,27.3%
COCCCNC(=O)/C(C#N)=C/c1cccc(NC(=O)c2ccccc2Cl)c1,-13.8%[10 µM],1.2%,10.8,-27.4%,-7.7%,14.1µM*
Cc1ccc2[nH]c(=O)c(CN(Cc3ccc4c(c3)OCO4)Cc3nnnn3C3CCCC3)cc2c1,-26.3%[10 µM],-2.4%,-22.8,-26.8%,-5.0%[9.22 µM],20µM*
CCCCN(CC)C(=O)c1cccc(Cl)c1,-4.6%,-1.5%,-7.2,?,-0.6%,?
CC1=NN(C(N)=S)C(=O)C1N=Nc1ccccc1 (stereo not drawn),-11.4%,7.7%,·,·,-3.5%,22.4µM*
COc1ccc(OC)c(/C=C2\SC(=S)N(N3CCOCC3)C2=O)c1,5.2%[10 µM],-1.8%,·,·,6.9%[9.22 µM],?
CCOC(=O)/C(C#N)=C/c1ccc(OCC(=O)Nc2ccc(OC)cc2)c(OC)c1,-8.4%[10 µM],16.9%,-7.6,-31.1%,-10.2%,5.01µM*
Cc1ccccc1OCC(=O)Nc1ccccc1N1CCCCC1,-11.3%[10 µM],16.3%,-4.4,-20.0%,-10.9%,-0.4%
NNC(=O)c1[nH]c2ccc(Br)cc2c1-c1ccccc1,-84.8%[10 µM],-3.5%,·,·,-40.8%[9.22 µM],0.159µM*
c1ccc(C(c2ccccc2)N2CC3(CCNCC3)C2)cc1,-74.3%,·,·,-0.3%,·,-3.6%
COc1cc(/C=N/NC(=O)CCN2CCN(c3ccccc3)CC2)cc(OC)c1OC,·,-2.5%,-86.3*,-11.8%,29.5%,-10.7%
CC(=O)Nc1nc2ccc(-c3nc4ccccc4o3)cc2s1,-18.5%[10 µM],0.1%,86.8,?,?,?
Cc1cccc(SCc2noc(C(=O)NCC3CCCO3)c2C(=O)O)c1 (stereo not drawn),?,-0.5%,-89.7*,-13.6%,-24.7%,4.0%
CN(C)c1nc2c(c(=O)[nH]c(=O)n2C)n1Cc1ccccc1Br,-8.6%,5.3%,68.4,17.8µM*,20.4%,7.7%
Nc1cc([N+](=O)[O-])ccc1Nc1ccc(O)cc1,6.6%[10 µM],?,·,·,-30.8%[9.22 µM],·
CC(=O)Nc1ccc(SCCN2CCN(C)CCC2=O)cc1,·,3.1%,·,·,·,·
N#Cc1ccc(Oc2ccc(NC(=O)C3CC=CCC3C(=O)O)cc2)cc1 (stereo not drawn),-1.6%[10 µM],3.1%,·,·,-6.6%[9.22 µM],0.501µM*
COc1ccc(S(=O)(=O)NCCSC(C)(C)C)c(Cl)c1Cl,17.8%,-6.8%,-7.9,?,-1.7%,2.38µM*
N[C@@H](CSCc1ccccc1)C(=O)O,-12.3%[10 µM],·,·,-0.8%,·,8.5%[13.5 µM]
COc1ccc(N2C(=O)CC(N3CCN(C4CCc5ccccc5C4)CC3)C2=O)cc1 (stereo not drawn),1.3%[1.9 µM],-4.8%,-121.3*,-3.4%,-1.4%,?
Cc1ccc(OCC(=O)N(Cc2ccc(N(C)C)cc2)C2CCS(=O)(=O)C2)cc1C (stereo not drawn),14.8%[10 µM],-10.6%,·,·,-5.6%[9.22 µM],·
Cc1cccc(/N=C/c2c(O)n(-c3cc(Cl)ccc3N3CCOCC3)c(=O)c3ccccc23)n1,16.2%[10 µM],·,·,·,·,·
CCOc1ccc(OCCSc2nnnn2C2CCCCC2)cc1,4.3%[10 µM],26.8%,20.7,-16.0%,-30.7%,15.8µM*
Cc1cc(C)nc(SCC(=O)Nc2ncccn2)n1,·,6.1%,16.7,-6.1%,0.6%,5.4%
C=CCc1cccc(/C=N/NC(=O)CNc2ccccc2)c1O,-72.6%,1.5%,16.4,-15.7%,11.2µM*,3.6%
SMILES,HTT ATP protect,CBFb RUNX1 block,PNC assembly inh,HPGD block,HTT aggregate,ALDH1A1 block
O=C1CC(Sc2ncccn2)C(=O)N1c1ccccc1C(F)(F)F (stereo not drawn),-11.5%[0.074 µM],6.3%,26.1,-12.3%,?,20µM*
COc1ccc(N=C2S/C(=C\c3ccc(OC(C)C(=O)O)c(OC)c3)C(=O)N2CCc2c[nH]c3ccccc23)cc1 (stereo not drawn),-1.0%[10 µM],?,·,·,-8.1%[9.22 µM],14.1µM*
COc1ccccc1CNc1ncnc2ccc(-c3ccccc3OC)cc12,-224.4%,·,·,·,·,?
CCOC(OCC)P(=O)(O)CCCNCc1ccc(Cl)c(Cl)c1,-13.0%,10.0%,·,-1.6%,·,1.7%
CC1CCCN(C(=O)c2ccncc2)C1 (stereo not drawn),-5.1%,-1.3%,?,-29.7%,5.4%,3.4%
CC(=O)Nc1ccc(NC(=O)Cn2nc([N+](=O)[O-])c(Br)c2C)cc1,-40.2%,3.7%,·,·,-9.9%,3.1%
COC(=O)c1sc(=S)n(-c2ccccc2OC)c1N,14.7%,0.5%,47.3,14.1µM*,15.5%,7.3%
N#Cc1c(-c2ccccc2F)cc(-c2cccnc2)nc1N,14.8%[10 µM],22.5%,-95.9*,?,-28.7%,?
Nc1nc(-c2ccc3c(c2)OCCO3)cs1,-29.3%,-7.9%,7.9,-13.1%,1.8%,?
CCOc1ccc2nc(SCC(=O)Nc3cc4c(cc3C(C)=O)OCO4)[nH]c2c1,-14.3%,2.7%,57.2,-23.8%,9.0%,25.1µM*
Fc1ccc(N2CCN(Cc3cn[nH]c3-c3ccccc3)CC2)cc1,9.9%[10 µM],5.8%,·,·,9.5%[9.22 µM],14.1µM*
Cc1ccsc1C(=O)Nc1ccc2c(c1)OCCO2,-27.1%[10 µM],0.3%,-17.5,31.6µM*,8.9%,0.1%
CCN(CC)c1ccc(CN(C(=O)c2ccco2)C2CCS(=O)(=O)C2)cc1 (stereo not drawn),-21.1%[0.074 µM],-3.8%,?,-4.6%,9.3%,22.4µM*
O=C(Nc1ccc(Cl)cc1)N1CCC(c2nc(-c3ccccc3Cl)no2)CC1,-24.6%,12.3%,12.3,-14.5%,11.2µM*,?
Cc1noc(C)c1S(=O)(=O)Nc1ccc(C(=O)N2CCC(C)CC2)cc1,-40.8%,5.0%,·,·,-7.3%,4.7%
CCCN1CCC(=NNC(=O)CSc2cc(C)c(Br)cc2C)CC1,5.5%[1.9 µM],1.9%,-22.1,14.1µM*,28.5%,?
CCCNC(=O)COC(=O)c1ccccc1OCc1ccc(Cl)cc1,-3.0%,0.6%,-4.0,-13.7%,-6.4%[9.22 µM],-2.0%
CCNC(=O)C(=O)Nc1ccc(OC)c(Cl)c1,27.7%[10 µM],5.9%,·,·,?,4.7%
